Measured values from PubChem BioAssay (NCI).
Several values for one entry are separate records, joined by “and”; a condition that tells them apart may be missing. Equal values may be shown once. This is part of a sample that, as a whole, favours compounds with a hit. Of some 83,000 tested, about 20% had one in any assay.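 48-hour exposure, single concentration, 96-well plates; percent growth endpoint where 0 means no net growth. Active: below 10.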 Activity calls are given as the source filed them.

The compounds below were run on HOP-62 NSCLC (assay: NCI-60 one-dose screen, 48 h (100 = growth as untreated, 0 = no growth, -100 = all killed)). Conditions: 10 µM unless noted.
`O=C(CSc1nc2ccccc2c(=O)[nH]1)Nc1ccccc1C(=O)O` was tested, and the growth was 97.8% (inactive). In the case of `Cn1cc(-c2cc(N)n3nc(-c4c[nH]c5ccccc45)cc3n2)c2ccccc21`, the growth is reported as -85.4% (active). In the case of `Cc1cccc(/C=C/c2ccc(NC(=S)NCCCCN(C)C)cc2)c1`, the growth is reported as -67.4% (active). With `Cc1ccc(N=Nc2c(N)nn3c(-c4cc5ccccc5oc4=O)ccnc23)cc1` the growth was 48.5% (inactive). For `O=C(Nc1nc2ccccc2s1)Nc1ccccc1Cl`, the growth was 12.2% (inactive). In the case of `COc1ccc(NC(=O)CSc2nnc(-c3ccc(-c4nc5ccc(Cl)cc5[nH]4)cc3)o2)cc1`, the growth is reported as -25.4% (active). With `O=C1Nc2cc(-c3ccc(NS(=O)(=O)c4ccc(C(F)(F)F)cc4)cc3)ccc2/C1=C/c1ccc[nH]1` the growth was 43.5% (inactive). For `COc1ccc(Nc2nnc(-c3c[nH]c4ccccc34)o2)cc1`, the growth was 77.8% (inactive). For `Cn1cc(-c2cc(N)n3nc(-c4c[nH]c5ccc(F)cc45)cc3n2)c2cccnc21`, the growth was -85.9% (active). For `O=C(NN1C(=O)/C(=C/C=C/c2ccc([N+](=O)[O-])o2)SC1=S)c1ccc([N+](=O)[O-])cc1`, the growth was -100% (active). In the case of `CN1C(=O)/C(=C/c2ccco2)S/C1=N/c1nccs1`, the growth is reported as 108% (inactive). `N#C/C(=C/c1ccc([N+](=O)[O-])cc1)c1nnc(NC(=O)c2ccc(-n3c(=O)[nH]c4ccccc4c3=O)cc2)s1` was tested, and the growth was 85.6% (inactive). In the case of `O=C(CSc1nnc(-c2ccc(-c3nc4ccc(Cl)cc4[nH]3)cc2)o1)Nc1ccccc1`, the growth is reported as -27.1% (active). For `Cc1cccc(NCC(=O)N2CCN(c3ncnc4c3cnn4-c3ccccc3)CC2)c1`, the growth was 67.4% (inactive). In the case of `O=C(N/N=C/c1ccc(Br)o1)c1[nH]c2ccc(Br)cc2c1-c1ccccc1`, the growth is reported as -28.6% (active). For `CCCCCCCCc1ccc(C(=O)Nc2ccc(C)c(OP(=O)(O)O)c2)cc1`, the growth was 104% (inactive). In the case of `Cn1cc(-c2cc3nc(-c4cn(C)c5ncc(Br)cc45)cc(N)n3n2)c2cc(F)ccc21`, the growth is reported as 15% (inactive). In the case of `O=C1Nc2ccccc2/C1=C/C(=O)c1cc2ccccc2oc1=O`, the growth is reported as 101% (inactive). In the case of `c1n[nH]cc1-c1nc2ccc3cn[nH]c3c2c2c1CCCC2`, the growth is reported as 79.9% (inactive). With `CN1C(=O)C(O)(CC(=O)c2cc3ccccc3oc2=O)c2ccccc21` (stereo not given) the growth was 97% (inactive). `O=C(CCl)Nc1ccc(C(=O)/C=C/c2cc3ccccc3nc2Cl)cc1` was tested, and the growth was -8.06% (active) and 37.4% (inactive). In the case of `Cc1cc(C2(c3cc(C)c(OCC(O)CNc4c(C)n(C)n(-c5ccccc5)c4=O)cc3C(C)C)OC(=O)c3ccccc32)c(C(C)C)cc1OCC(O)CNc1c(C)n(C)n(-c2ccccc2)c1=O` (stereo not given), the growth is reported as 52% (inactive). For `Cn1cc(-c2cc(N)n3nc(-c4c[nH]c5ccccc45)cc3n2)c2cc(Br)ccc21`, the growth was -76.9% (active). For `CCC(=O)c1c2c(c3ccc4c5ccccc5ccc4n13)C(=O)c1ccccc1C2=O`, the growth was 81.7% (inactive). For `CS(=O)(=O)Nc1cc(-c2ccc3ncnc(Nc4ccc(OCc5cccnc5)c(Cl)c4)c3c2)cnc1Cl`, the growth was 24.3% (inactive). For `Cn1cc(-c2cc(N)n3nc(-c4c[nH]c5ccccc45)cc3n2)c2cc(Cl)ccc21`, the growth was -73.7% (active). `COc1ccc(N=Nc2c(N)nn3c(N)c(C#N)c(-c4ccc(C)cc4)nc23)cc1` was tested, and the growth was 63.6% (inactive). `COc1ccc(C(=O)/C=C/c2ccc3c(c2)OCCO3)cc1S(N)(=O)=O` was tested, and the growth was 29.7% (inactive). With `CCCCC[C@@H]1C/C=C(\C)[C@@H](O)C(C)(C)C(=O)[C@@H](C)/C=C(\C)[C@@H]2C[C@H](O)C[C@](O)(CC(=O)O1)O2` the growth was 68.7% (inactive). `CC(C)(C)c1ccc(OCc2nc3ccccc3n2-c2cccc(N)c2)cc1` was tested, and the growth was 88.6% (inactive) and 102% (inactive). For `O=C1/C(=C/c2cnc(-c3ccccc3)s2)SC(=S)N1Cc1ccc2c(c1)OCO2`, the growth was 12.2% (inactive). For `COc1ccc(NC2=C(I)C(=O)C(C)=C(C)C2=O)cc1`, the growth was 85.4% (inactive). `COc1ccc(-c2nnc3c(/C=C/c4ccc(Br)cc4)nc4ccccc4n23)cc1` was tested, and the growth was 104% (inactive). With `C[C@H]1[C@@H](CC(=O)N[C@@H](Cc2coc3ccccc23)B(O)O)O[C@@H]2OC3(C)CC[C@H]4[C@H](C)CC[C@@H]1[C@@]24O3` the growth was 6.31% (active). In the case of `O=C(NNC(=S)NC(=O)c1ccccc1)c1ccc(OCc2nc3ccc(Cl)cc3[nH]2)cc1`, the growth is reported as -64.3% (active).
